This is an account of results in PubChem BioAssay (Tox21).

Results filed as inconclusive are left out. Values without a mark were called inactive. Calls of active or inactive are those of the source. Unless noted, calls come from the whole dose curve; as a rule, active = well fitted curve in the direction sought with a large enough effect in the repeat runs; inconclusive = weak or mixed curves; inactive = no such curve, though single readings can be large; an effect the other way counts as inactive or inconclusive.

Assay [1] can be described thus: qHTS assay to identify aromatase inhibitors - cell viability counter screen (AID 743084).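 Note: cells stimulated with testosterone during compound exposure; nearly all actives have a fitted effect of over 55% in size.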 Note: potency is the fitted concentration of half-maximal effect. For orientation: Quantitative high-throughput screening tests each substance at several concentrations.
In assay [2] the target is Aryl hydrocarbon receptor (Homo sapiens) (UniProt P35869). The experiment in a line: qHTS assay to identify small molecule that activate the aryl hydrocarbon receptor (AhR) signaling pathway (AID 743085).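 For activation: HG2L7.5c1 human HepG2 liver cells with stably integrated DRE-driven firefly reporter; series mostly up to about 70 µM.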 Note: nearly all actives have a fitted effect of over 15% in size. Note: potency is the fitted concentration of half-maximal effect. Summed up: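 A multiplexed format paired cell viability (CellTiter-Fluor fluorescence) with AhR-dependent luciferase output (ONE-Glo luminescence) in the same wells of HepG2 DRE-luc cells after 24 h compound exposure at 37C.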

Assay [3] can be described thus: qHTS assay to identify small molecule that activate the aryl hydrocarbon receptor (AhR) signaling pathway - cell viability counter screen (AID 743086). Note: nearly all actives have a fitted effect of over 45% in size. Note: potency is the fitted concentration of half-maximal effect. The gist of the method: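 HepG2-AhR-luc (HG2L7.5c1) cells, 4000/well, were preincubated 5 h at 37C, exposed to compound in qHTS format for 24 hr at 37C, then given CellTiter-Fluor for 30 min; viability was read as fluorescence in the reporter wells.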

Assay [4] deals with Peroxisome proliferator-activated receptor gamma (Homo sapiens) (UniProt P37231). The experiment in a line: qHTS assay to identify small molecule agonists of the peroxisome proliferator-activated receptor gamma (PPARg) signaling pathway (AID 743094; active = well fitted activation curve with a large enough effect in the signal ratio in the repeat runs, not every such curve was filed as active; the % refers to the signal ratio; note: potency is the fitted concentration of half-maximal effect). Summed up:
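Beta-lactamase FRET fluorescence was the read-out after a 1 h room-temperature substrate step, following 17 h compound treatment at 37C of HEK293H cells expressing a UAS-driven bla reporter responsive to PPARg.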

Assay [5] shares this target. The experiment in a line: qHTS assay to identify small molecule antagonists of the peroxisome proliferator-activated receptor gamma (PPARg) signaling pathway (AID 743191; calls by dose curve; note: nearly all actives have a fitted effect of over 30% in size; note: potency is the fitted concentration of half-maximal effect). Summed up: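 GeneBLAzer PPARg UAS-bla HEK293H cells carrying a UAS-driven beta-lactamase reporter were plated at 3000 cells/well, preincubated 5 h at 37C, then given compound for 17 h at 37C; LiveBLAzer B/G FRET substrate was read after 1 h at room temperature.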

Assay [6] in a line: qHTS assay to identify small molecule antagonists of the peroxisome proliferator-activated receptor gamma (PPARg) signaling pathway - cell viability counter screen (AID 743194). Note: nearly all actives have a fitted effect of over 55% in size. Note: potency is the fitted concentration of half-maximal effect. The following applies: Potency: co-treated with 50 nM rosiglitazone unless noted. Summed up:
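PPARg-UAS-bla HEK293H cells were plated, rested 5 h at 37 C, then treated with compounds plus rosiglitazone (50 nM final) for 17 h at 37 C; viability was then read by CellTiter-Glo luminescence after 30 min at room temperature.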

Assay [7] in a line: qHTS assay for small molecule agonists of the antioxidant response element (ARE) signaling pathway - cell viability counter screen (AID 743203; calls by dose curve; note: nearly all actives have a fitted effect of over 55% in size; note: potency is the fitted concentration of half-maximal effect). Summed up: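 HepG2 cells carrying ARE-driven beta-lactamase; 2,000 cells/well; 5 hrs plating; compound pinned from DMSO; 16 hrs 37C/5% CO2; CellTiter-Glo added; 30 min RT; luminescence.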
The nature of assay [8]: qHTS assay for small molecule activators of the heat shock response signaling pathway (AID 743210; active = well fitted activation curve with a large enough effect in the signal ratio in the repeat runs, with a control signal flat, not every such curve was filed as active; the % refers to the signal ratio;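 note: HeLa cells with beta-lactamase reporter driven by heat shock elements; series mostly up to about 63 µM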). Summed up:
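Reporter gene assay: HeLa cells stably bearing an HSE-bla construct, compound treatment 5 h at 37 C, LiveBLAzer substrate 2.5 h at RT, fluorescence intensity.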

A short description of assay [9]: qHTS assay to identify small molecule agonists of the peroxisome proliferator-activated receptor delta (PPARd) signaling pathway - cell viability counter screen (AID 743211). Note: nearly all actives have a fitted effect of over 55% in size. Note: potency is the fitted concentration of half-maximal effect. Summed up:
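Tox21 library compounds, delivered in DMSO, were incubated 17 h with PPARd-bla HEK293H cells; cytotoxicity was taken from CellTiter-Glo luminescence read 30 min after reagent addition.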

Assay [10] has as its target Peroxisome proliferator-activated receptor delta (Homo sapiens) (UniProt Q03181). As to the kind of experiment: qHTS assay to identify small molecule agonists of the peroxisome proliferator-activated receptor delta (PPARd) signaling pathway (AID 743212; calls by dose curve; note: potency is the fitted concentration of half-maximal effect). The gist of the method: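 A PPARd-bla HEK293H line with beta-lactamase under an Upstream Activator Sequence is treated with compounds at 37 C. Substrate loading for 2 h at room temperature precedes the fluorescence measurement.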

Assay [11] is described as follows: qHTS assay to identify small molecule antagonists of the peroxisome proliferator-activated receptor delta (PPARd) signaling pathway - cell viability counter screen (AID 743213). Note: nearly all actives have a fitted effect of over 50% in size. Note: potency is the fitted concentration of half-maximal effect. The gist of the method: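 Cytotoxicity counter screen: CellTiter-Glo luminescence read 30 min after addition, in the same wells as the reporter assay. There, PPARd UAS-bla HEK293H cells (3000/well) were treated 17 h at 37 C with compound and 300 nM L165041.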

Assay [12] deals with Peroxisome proliferator-activated receptor delta (Homo sapiens) (UniProt Q03181). As to the kind of experiment: qHTS assay to identify small molecule antagonists of the peroxisome proliferator-activated receptor delta (PPARd) signaling pathway (AID 743215; active = well fitted inhibition curve with a large enough effect in the signal ratio in the repeat runs, not every such curve was filed as active; the % refers to the signal ratio;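 note: cells stimulated with agonist L165041 at 300 nM final during compound exposure; series mostly up to about 62 µM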). The gist of the method: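 Read-out is beta-lactamase FRET fluorescence, measured 2 h after substrate addition at room temperature. Beforehand, UAS-bla HEK293H cells carrying the PPARd reporter were exposed to compounds with L165041 at 300 nM final for 17 h at 37 C.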

Assay [13] addresses Bile acid receptor (Homo sapiens) (UniProt Q96RI1). As to the kind of experiment: qHTS assay to identify small molecule antagonists of the farnesoid-X-receptor (FXR) signaling pathway (AID 743217; active = well fitted inhibition curve with a large enough effect in the signal ratio in the repeat runs, not every such curve was filed as active; the % refers to the signal ratio). Summed up: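 HEK 293T FXR-UAS-bla, 5000 cells/well; compound + CDCA 50 uM final; 16 h, 37 °C; B/G FRET substrate 2 h RT; fluorescence.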
The nature of assay [14]: qHTS assay to identify small molecule agonists of the farnesoid-X-receptor (FXR) signaling pathway - cell viability counter screen (AID 743218). Note: nearly all actives have a fitted effect of over 45% in size. Note: potency is the fitted concentration of half-maximal effect. The gist of the method:
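HEK 293T FXR-bla cells; 5 h pre-incubation, 16 h compound exposure at 37 C; LiveBLAzer substrate 2 h RT, then CellTiter-Glo 30 min RT, luminescence.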

Assay [15] addresses Vitamin D3 receptor (Homo sapiens) (UniProt P11473). As to the kind of experiment: qHTS assay to identify small molecule agonists of the vitamin D receptor (VDR) signaling pathway (AID 743222; calls by dose curve; note: potency is the fitted concentration of half-maximal effect). Summed up: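 VDR-bla cells, 2,000/well; 4 h preincubation 37C; cpd (DMSO) 16 h; LiveBLAzer B/G substrate 2 h RT; fluorescence intensity read.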
Assay [16] in a line: qHTS assay for small molecule agonists of the antioxidant response element (ARE) signaling pathway (AID 743202; active = well fitted activation curve with a large enough effect in the signal ratio in the repeat runs, not every such curve was filed as active; the % refers to the signal ratio; note: potency is the fitted concentration of half-maximal effect). Summed up: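 Compounds delivered in DMSO to ARE-bla HepG2 cells (2,000 cells/well, pre-incubated 5 h) and left 16 h at 37 C. LiveBLAzer B/G FRET substrate then added for 2 h at RT before fluorescence reading.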
The nature of assay [17]: qHTS assay for small molecule activators of the heat shock response signaling pathway - cell viability counter screen (AID 743209). Note: nearly all actives have a fitted effect of over 50% in size. Note: potency is the fitted concentration of half-maximal effect. Summed up:
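Luminescence from CellTiter-Glo, added after the beta-lactamase FRET read, gave the viability signal. Cells were HSE-bla HeLa treated with DMSO-dissolved compounds for 5 h at 37 C following overnight plating.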

Assay [18] is described as follows: qHTS assay to identify small molecule antagonists of the farnesoid-X-receptor (FXR) signaling pathway - cell viability counter screen (AID 743221; active = well fitted cell-killing curve with a large enough effect in the repeat runs, not every such curve was filed as active; note: nearly all actives have a fitted effect of over 50% in size; note: potency is the fitted concentration of half-maximal effect). The gist of the method:
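Cytotoxicity is taken from ATP luminescence (CellTiter-Glo, 30 min, room temperature) in FXR-bla HEK 293T cells previously incubated 16 h at 37 C with compound and chenodeoxycholic acid at 50 uM final.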

For assay [19], the target named is Vitamin D3 receptor (Homo sapiens) (UniProt P11473). The experiment in a line: qHTS assay to identify small molecule antagonists of the vitamin D receptor (VDR) signaling pathway (AID 743223; active = well fitted inhibition curve with a large enough effect in the signal ratio in the repeat runs, not every such curve was filed as active; the % refers to the signal ratio). The gist of the method:
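Quantitative HTS in VDR-bla reporter cells stimulated with 1alpha,25-dihydroxyvitamin D3, 3 nM final. Compound exposure 16 h, 37C, 5% CO2. Read-out: beta-lactamase FRET substrate fluorescence, 2 h RT.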
% is set by controls: 0 for no effect and ±100 for the full control effect.

Sequence of Vitamin D3 receptor (Homo sapiens) (P11473 whole entry, looked up): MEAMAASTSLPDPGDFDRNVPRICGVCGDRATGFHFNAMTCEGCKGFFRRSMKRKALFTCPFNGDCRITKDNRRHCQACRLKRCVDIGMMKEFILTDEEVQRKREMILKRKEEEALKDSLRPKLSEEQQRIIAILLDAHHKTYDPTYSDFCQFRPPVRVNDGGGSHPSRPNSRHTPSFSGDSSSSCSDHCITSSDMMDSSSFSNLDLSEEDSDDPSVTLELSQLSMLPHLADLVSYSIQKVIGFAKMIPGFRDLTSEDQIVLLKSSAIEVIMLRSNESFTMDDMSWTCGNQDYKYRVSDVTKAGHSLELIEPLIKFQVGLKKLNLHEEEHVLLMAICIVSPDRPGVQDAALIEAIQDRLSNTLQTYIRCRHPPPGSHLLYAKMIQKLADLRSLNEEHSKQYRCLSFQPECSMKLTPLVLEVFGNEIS
Sequence of Peroxisome proliferator-activated receptor gamma (Homo sapiens) (P37231 whole entry, looked up): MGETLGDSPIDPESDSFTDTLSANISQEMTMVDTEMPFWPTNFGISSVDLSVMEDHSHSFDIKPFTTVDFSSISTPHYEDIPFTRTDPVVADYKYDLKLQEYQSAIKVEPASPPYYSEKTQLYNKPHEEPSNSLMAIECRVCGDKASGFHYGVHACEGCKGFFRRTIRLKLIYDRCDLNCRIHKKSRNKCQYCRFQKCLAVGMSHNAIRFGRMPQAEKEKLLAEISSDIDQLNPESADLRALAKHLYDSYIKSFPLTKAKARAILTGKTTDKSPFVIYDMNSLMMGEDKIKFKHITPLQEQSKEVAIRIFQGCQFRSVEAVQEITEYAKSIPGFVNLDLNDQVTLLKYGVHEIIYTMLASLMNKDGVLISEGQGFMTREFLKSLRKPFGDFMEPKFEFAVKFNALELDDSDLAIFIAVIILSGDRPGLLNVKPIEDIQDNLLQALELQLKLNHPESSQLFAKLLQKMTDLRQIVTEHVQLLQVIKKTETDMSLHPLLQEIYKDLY
Sequence of Aryl hydrocarbon receptor (Homo sapiens) (P35869 whole entry, looked up): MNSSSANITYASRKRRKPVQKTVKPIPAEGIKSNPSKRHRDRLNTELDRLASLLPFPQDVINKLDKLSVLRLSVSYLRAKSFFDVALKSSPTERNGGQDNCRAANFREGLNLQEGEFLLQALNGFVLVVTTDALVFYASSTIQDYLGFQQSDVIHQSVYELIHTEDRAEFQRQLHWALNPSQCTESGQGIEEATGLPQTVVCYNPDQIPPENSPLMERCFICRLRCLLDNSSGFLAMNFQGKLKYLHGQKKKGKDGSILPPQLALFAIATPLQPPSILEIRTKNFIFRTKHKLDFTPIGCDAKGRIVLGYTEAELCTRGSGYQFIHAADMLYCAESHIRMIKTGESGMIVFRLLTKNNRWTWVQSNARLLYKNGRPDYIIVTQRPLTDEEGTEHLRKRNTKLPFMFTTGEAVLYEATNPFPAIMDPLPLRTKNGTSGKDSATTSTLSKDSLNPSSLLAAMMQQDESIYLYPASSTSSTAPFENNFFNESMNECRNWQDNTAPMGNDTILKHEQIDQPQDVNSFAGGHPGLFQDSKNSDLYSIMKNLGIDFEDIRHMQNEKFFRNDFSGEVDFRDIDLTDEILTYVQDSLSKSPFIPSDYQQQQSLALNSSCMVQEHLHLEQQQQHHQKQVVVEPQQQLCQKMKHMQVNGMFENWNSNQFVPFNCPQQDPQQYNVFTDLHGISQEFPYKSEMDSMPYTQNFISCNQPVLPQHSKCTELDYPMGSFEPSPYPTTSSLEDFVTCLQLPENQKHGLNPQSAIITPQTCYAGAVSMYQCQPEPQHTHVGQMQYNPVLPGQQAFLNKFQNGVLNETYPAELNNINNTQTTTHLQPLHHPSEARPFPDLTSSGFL
Sequence of Bile acid receptor (Homo sapiens) (Q96RI1 whole entry, looked up): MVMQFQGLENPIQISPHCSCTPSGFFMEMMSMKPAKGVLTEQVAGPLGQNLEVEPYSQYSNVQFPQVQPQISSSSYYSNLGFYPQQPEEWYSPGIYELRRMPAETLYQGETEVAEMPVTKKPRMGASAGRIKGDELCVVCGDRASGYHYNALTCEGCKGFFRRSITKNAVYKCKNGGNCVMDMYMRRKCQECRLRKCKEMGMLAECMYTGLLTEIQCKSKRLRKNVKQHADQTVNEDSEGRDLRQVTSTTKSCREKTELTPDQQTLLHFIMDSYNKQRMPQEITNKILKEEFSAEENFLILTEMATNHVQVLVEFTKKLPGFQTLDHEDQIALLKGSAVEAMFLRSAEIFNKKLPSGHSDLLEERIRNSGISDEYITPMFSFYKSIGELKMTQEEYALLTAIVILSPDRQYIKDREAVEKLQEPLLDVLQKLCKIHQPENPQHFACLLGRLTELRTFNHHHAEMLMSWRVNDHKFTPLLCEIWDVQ
Sequence of Peroxisome proliferator-activated receptor delta (Homo sapiens) (Q03181 whole entry, looked up): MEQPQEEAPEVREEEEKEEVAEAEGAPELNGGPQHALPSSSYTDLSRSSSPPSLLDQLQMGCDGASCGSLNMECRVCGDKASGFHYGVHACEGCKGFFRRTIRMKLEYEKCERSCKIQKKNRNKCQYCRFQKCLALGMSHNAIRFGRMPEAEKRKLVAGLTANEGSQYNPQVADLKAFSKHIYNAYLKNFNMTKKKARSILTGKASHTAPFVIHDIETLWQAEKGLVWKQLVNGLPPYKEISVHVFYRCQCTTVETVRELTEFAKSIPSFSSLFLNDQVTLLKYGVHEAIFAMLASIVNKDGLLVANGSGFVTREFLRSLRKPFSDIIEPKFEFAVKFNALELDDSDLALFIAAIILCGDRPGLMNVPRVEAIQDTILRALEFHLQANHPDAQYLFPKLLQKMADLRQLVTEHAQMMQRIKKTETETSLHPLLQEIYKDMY

Regarding `ClCBr`, the Potency result in assay [1], in assay [2], in [3], in assay [4], in assay [5] and in assay [6] was “inactive” in each case. In addition, the Potency result in [7], in assay [8], in [9], in assay [10], in [11] and in [12] was “inactive” each time. Besides, the Potency result in assay [13], in assay [14] and in assay [15] was “inactive” each time.
As to `COc1nc(C)nc(NC(=O)NS(=O)(=O)c2ccccc2Cl)n1`, the Potency result in assay [1], in [2], in assay [3], in [4], in assay [5] and in [6] was “inactive” in each case. Also, the Potency result in assay [16], in [7], in assay [17], in assay [8], in assay [9] and in assay [11] was “inactive” each time. Also, the Potency result in assay [14], in assay [18], in assay [15] and in assay [19] was “inactive” in each case.
On to `CCOP(=O)(Sc1ccccc1)Sc1ccccc1`, for which the Potency result in assay [1], in assay [2], in assay [3], in assay [4], in [6] and in assay [7] was “inactive” each time. For the same molecule, the Potency result in assay [17], in assay [9], in assay [11], in assay [12], in assay [13] and in assay [18] was “inactive” each time. For the same molecule, the Potency result in assay [15] and in assay [19] was “inactive” each time. In [5], the Potency was 54900 nM (active).
As for `O=S1(=O)OCC2C(CO1)C1(Cl)C(Cl)=C(Cl)C2(Cl)C1(Cl)Cl` (stereo not drawn), the Potency in assay [1] is 61100 nM (active). The Potency entry in [2], in [3], in assay [4], in [5], in [6] and in assay [7] was “inactive” each time. The Potency result in assay [12] was “inactive”.
Regarding `CNN`, the Potency result in assay [1], in [2], in [3], in [4], in [5] and in [6] was “inactive” each time. For the same molecule, the Potency entry in assay [16], in [7], in assay [17], in [8], in [11] and in assay [14] was “inactive” each time. Also, the Potency entry in [18] was “inactive”.
As for `c1csc(-c2ccc(-c3cccs3)s2)c1`, the Potency entry in [1], in assay [3], in assay [6], in assay [7], in assay [17] and in [9] was “inactive” throughout. Besides, the Potency result in [11], in assay [13] and in assay [14] was “inactive” each time. The Potency in assay [2] is 24300 nM (active); in assay [4], 21900 nM (active); in [16], 2730 nM (active); in assay [10], 43600 nM (active); in [15] it was 24500 nM (active).
With `Nc1nc(N)nc(Cl)n1`, the Potency entry in assay [1], in assay [2], in [3], in assay [4], in assay [5] and in assay [6] was “inactive” throughout. For the same molecule, the Potency result in [16], in assay [7], in assay [8], in assay [9], in assay [11] and in [14] was “inactive” in each case. In addition, the Potency result in assay [18] is “inactive”.
Regarding `C[C@H]1[C@H](c2ccc(Cl)cc2)SC(=O)N1C(=O)NC1CCCCC1`, the Potency entry in assay [1], in assay [2], in assay [3], in [4], in assay [6] and in assay [7] was “inactive” each time. For the same molecule, the Potency result in assay [9], in assay [14], in assay [18] and in [15] was “inactive” throughout.
Take `CCC[CH2][Sn]([CH2]CCC)([CH2]CCC)[O][Sn]([CH2]CCC)([CH2]CCC)[CH2]CCC`: the Potency in assay [1] is 2120 nM (active); in [3], 2670 nM (active); in assay [4], 676 nM (active); in assay [6], 427 nM (active); in assay [7] it was 238 nM (active); in [17], 380 nM (active). For the same molecule, the Potency in [9] was 676 nM (active); in assay [11] it was 759 nM (active); in [14], 479 nM (active); in assay [18] it was 1200 nM (active). Besides, in assay [2], the activation is -11.8% [at 8.47 µM].
`CN`: the Potency entry in assay [1], in assay [2], in [3], in assay [6], in assay [7] and in assay [17] was “inactive” each time. The Potency result in [8], in assay [9], in [11], in [14], in assay [18] and in [15] was “inactive” throughout. In addition, the Potency entry in assay [19] was “inactive”.
